CYP2C19 activ: cytochrome P450 2C19 (human) activation. P33261. recombinant CYP2C19, luciferin-H EGE luminescence; active compounds read high; 0 = fully inhibited enzyme, 1 = untreated enzyme. activation factor at 5 µM. 96,000 tested, under 10 active;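 active = activation factor of at least 2 at 5 µM in the primary screen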;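 note: 0 = wells with 2.5 mM tranylcypromine and 1 = vehicle-only wells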
CYP2C9 inhib: human CYP2C9 inhibition. P11712. CYP2C9 Supersomes, luciferin-H conversion, luminescence. inhibition, % at 5 µM. hit rate 20% among 96,000;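 active = blocking of liver enzyme CYP2C9 beyond about 50% at 5 µM, limit read from the data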
Cav3 T inh: blocks human Cav3.2 T-type calcium channel; AID 449739; Cav3.2-expressing cells, Fluo-4 calcium fluorescence FDSS; active compounds read low; O95180; hit rate 4% among 100,000; B-score at 10 µM;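 active = single-dose well whose peak fluorescence ratio is a statistical outlier from its plate by either plate-standardised score or position-corrected B-score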
Target sequence (O95180 whole entry, looked up): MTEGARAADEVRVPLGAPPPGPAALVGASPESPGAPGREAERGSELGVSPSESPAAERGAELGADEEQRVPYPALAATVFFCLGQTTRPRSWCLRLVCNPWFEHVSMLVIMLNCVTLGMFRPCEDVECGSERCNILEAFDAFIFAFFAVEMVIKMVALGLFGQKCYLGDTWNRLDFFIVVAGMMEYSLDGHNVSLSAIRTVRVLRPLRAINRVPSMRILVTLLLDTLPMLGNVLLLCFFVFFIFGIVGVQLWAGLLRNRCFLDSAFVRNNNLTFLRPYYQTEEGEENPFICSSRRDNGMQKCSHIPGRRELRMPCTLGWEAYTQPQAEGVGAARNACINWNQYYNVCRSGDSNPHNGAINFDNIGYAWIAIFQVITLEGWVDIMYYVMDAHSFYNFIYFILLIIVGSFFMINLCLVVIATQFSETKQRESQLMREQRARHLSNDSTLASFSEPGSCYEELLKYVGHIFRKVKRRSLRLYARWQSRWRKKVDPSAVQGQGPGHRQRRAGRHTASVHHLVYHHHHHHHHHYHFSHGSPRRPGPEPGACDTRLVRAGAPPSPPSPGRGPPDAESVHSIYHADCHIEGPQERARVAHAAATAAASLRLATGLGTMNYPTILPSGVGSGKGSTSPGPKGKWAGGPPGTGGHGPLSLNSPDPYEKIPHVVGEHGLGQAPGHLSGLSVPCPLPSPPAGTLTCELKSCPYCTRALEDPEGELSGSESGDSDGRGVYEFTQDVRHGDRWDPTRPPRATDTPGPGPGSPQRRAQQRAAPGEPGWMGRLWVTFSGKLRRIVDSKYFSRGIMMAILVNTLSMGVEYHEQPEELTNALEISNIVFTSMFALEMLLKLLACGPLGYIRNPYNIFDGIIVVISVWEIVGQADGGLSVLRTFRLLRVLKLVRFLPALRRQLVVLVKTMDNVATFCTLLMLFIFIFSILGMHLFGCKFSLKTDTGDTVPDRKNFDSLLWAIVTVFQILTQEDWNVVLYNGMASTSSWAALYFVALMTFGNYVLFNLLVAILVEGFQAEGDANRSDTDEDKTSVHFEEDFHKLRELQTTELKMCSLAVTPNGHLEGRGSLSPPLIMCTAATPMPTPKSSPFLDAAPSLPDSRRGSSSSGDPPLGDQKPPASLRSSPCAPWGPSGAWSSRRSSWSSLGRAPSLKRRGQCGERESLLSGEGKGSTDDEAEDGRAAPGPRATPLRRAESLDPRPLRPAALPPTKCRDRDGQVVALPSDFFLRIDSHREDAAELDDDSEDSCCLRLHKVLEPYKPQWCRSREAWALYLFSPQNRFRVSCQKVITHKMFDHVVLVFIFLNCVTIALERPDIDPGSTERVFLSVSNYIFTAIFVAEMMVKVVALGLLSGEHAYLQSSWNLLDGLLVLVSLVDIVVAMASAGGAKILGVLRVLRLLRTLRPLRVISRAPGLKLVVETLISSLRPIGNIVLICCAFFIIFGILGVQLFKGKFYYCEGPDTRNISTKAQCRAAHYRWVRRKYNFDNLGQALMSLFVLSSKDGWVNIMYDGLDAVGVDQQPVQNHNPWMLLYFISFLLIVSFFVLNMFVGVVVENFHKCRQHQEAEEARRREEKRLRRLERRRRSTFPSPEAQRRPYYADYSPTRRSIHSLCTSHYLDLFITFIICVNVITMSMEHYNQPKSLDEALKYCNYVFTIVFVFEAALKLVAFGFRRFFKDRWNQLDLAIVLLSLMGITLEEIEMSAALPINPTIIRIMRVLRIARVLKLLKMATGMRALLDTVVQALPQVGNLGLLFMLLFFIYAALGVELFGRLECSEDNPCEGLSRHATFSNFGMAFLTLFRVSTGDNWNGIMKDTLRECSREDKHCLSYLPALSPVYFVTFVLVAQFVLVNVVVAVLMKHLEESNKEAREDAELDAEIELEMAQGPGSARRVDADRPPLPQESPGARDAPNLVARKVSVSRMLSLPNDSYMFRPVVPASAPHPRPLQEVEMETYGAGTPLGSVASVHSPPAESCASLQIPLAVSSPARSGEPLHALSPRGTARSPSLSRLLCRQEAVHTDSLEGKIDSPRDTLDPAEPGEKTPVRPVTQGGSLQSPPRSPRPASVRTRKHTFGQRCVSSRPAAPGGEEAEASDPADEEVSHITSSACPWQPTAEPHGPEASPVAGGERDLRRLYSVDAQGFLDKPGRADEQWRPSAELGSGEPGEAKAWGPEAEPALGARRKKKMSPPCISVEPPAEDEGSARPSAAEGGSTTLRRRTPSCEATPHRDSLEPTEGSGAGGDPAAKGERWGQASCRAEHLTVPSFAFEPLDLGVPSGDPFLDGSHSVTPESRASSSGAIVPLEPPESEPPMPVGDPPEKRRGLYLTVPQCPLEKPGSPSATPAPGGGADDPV
CYP2C9 act: increases human cytochrome P450 2C9 activity; P11712; activation factor at 5 µM; AID 1024; hit rate 1.4% among 96,000; recombinant CYP2C9, luciferin-H conversion, luminescence; active compounds read high; factor 1 = untreated enzyme, 0 = blocked;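 active = activation factor of 2 or more for CYP2C9 at a 5 µM dose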;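 note: 0 = sulfaphenazole-blocked wells and 1 = vehicle-only wells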
CYP2C19 inh: human CYP2C19 inhibition | hit rate 21% among 96,000 | P33261 | inhibition, % at 5 µM | CYP2C19 Supersomes, luciferin-H EGE luminescence, 30 min | AID 778;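 active = CYP2C19 inhibition above a set limit at 5 µM in the primary screen, cut at about 50% in these data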;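 note: plate controls were negative control wells for no effect and 2.5 mM tranylcypromine positive control for full effect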
Starred values were filed as active, the others as inactive. In the library only some 27% were active in any assay of this set; here they are far more common.

How did O=C1C2CCCN2C(c2ccc(Cl)c(Cl)c2)N1c1ccccn1 (stereo unspecified) do in these assays?
Cav3 T inh: -1.4

Results for CCC(C)C1N=C(c2ccccc2)c2cc(Cl)ccc2N(CC(=O)NCc2ccco2)C1=O (stereo unspecified) ?
CYP2C19 activ: 1.1; CYP2C9 inhib: -3; Cav3 T inh: 0.63; CYP2C9 act: 1; CYP2C19 inh: -9

How did CCN(CC)C(=O)c1ccc(NC(=O)CSc2nnnn2-c2cc(OC)ccc2OC)cc1 do in these assays?
CYP2C19 activ: 0.6; CYP2C9 inhib: 28; Cav3 T inh: -0.69; CYP2C9 act: 0.7; CYP2C19 inh: 42

How did CCOC(=O)c1c(C)n(Cc2ccccc2)c2ccc(OCC(O)Cn3nc(C)cc3C)cc12 (stereo unspecified) do in these assays?
Cav3 T inh: -3.8

How did CCCCCCn1c(O)c(C=NCCCn2ccnc2)c(=O)[nH]c1=O do in these assays?
CYP2C19 activ: 0.6; CYP2C9 inhib: 93*; Cav3 T inh: 0.36; CYP2C9 act: 0.1; CYP2C19 inh: 40

How did Cc1ccc(N(C)C(=O)Oc2ccc(C(=O)c3ccc(Cl)cc3)cc2)cc1 do in these assays?
CYP2C19 activ: 0.5; CYP2C9 inhib: 60*; Cav3 T inh: -0.8; CYP2C9 act: 0.4; CYP2C19 inh: 50*

Results for Cn1c(=O)c2c(ncn2CCCl)n(C)c1=O ?
Cav3 T inh: -0.2

How did O=C(Nc1ccc(Cl)cc1C(=O)c1ccccc1)c1ccc(Br)o1 do in these assays?
CYP2C19 activ: 1.1; CYP2C9 inhib: -8; Cav3 T inh: 0.2; CYP2C9 act: 1.1; CYP2C19 inh: -15

What do the screens show for `Cc1occc1C(=O)N1CCC2(CC1)OCCO2`?
CYP2C19 activ: 0.8; CYP2C9 inhib: 4; Cav3 T inh: 0.57; CYP2C9 act: 1; CYP2C19 inh: 20

How did COC(=O)[C@@H]1C[C@]2(C(=O)O)c3ccccc3N(OOSc3ccccc3)[C@@H]2N1C(=O)OC do in these assays?
Cav3 T inh: 0.73

What do the screens show for `Cc1cc(C)n2nc(C)[n+](C)c2n1`?
CYP2C19 activ: 1.1; CYP2C9 inhib: -9; Cav3 T inh: 0.21; CYP2C9 act: 1.1; CYP2C19 inh: -14

Results for CCCCCSc1cc(OC)c(CCNC)cc1OC ?
CYP2C19 activ: 0.4; CYP2C9 inhib: 11; Cav3 T inh: 1; CYP2C9 act: 0.9; CYP2C19 inh: 62*

How did CN1C(=O)C(=Cc2ccc(N3CCCCCC3)o2)C(=O)N(C)C1=S do in these assays?
CYP2C19 activ: 0.4; CYP2C9 inhib: 23; Cav3 T inh: -7.1*; CYP2C9 act: 0.8; CYP2C19 inh: 59*

What do the screens show for `CCC(C)NC(=O)c1c(N)n(CCCOC)c2nc3ccccc3nc12` (stereo unspecified)?
CYP2C19 activ: 0.3; CYP2C9 inhib: 88*; Cav3 T inh: -1.5; CYP2C9 act: 0.1; CYP2C19 inh: 69*

How did CC1CCCCN1CC(=O)c1ccc2cc[nH]c2c1 (stereo unspecified) do in these assays?
CYP2C19 activ: 0.8; CYP2C9 inhib: 25; CYP2C9 act: 0.7; CYP2C19 inh: 18

How did COCCCN1CCN(c2nnc3n2-c2sc(Br)cc2C(c2ccccc2Cl)=NC3)CC1 do in these assays?
CYP2C19 activ: 0.6; CYP2C9 inhib: 27; CYP2C9 act: 0.7; CYP2C19 inh: 44

What do the screens show for `CN(C)P(=NC(=S)c1cccn1C)(N(C)C)N(C)C`?
CYP2C19 activ: 1; CYP2C9 inhib: -25; Cav3 T inh: -0.15; CYP2C9 act: 1.3; CYP2C19 inh: -5

Results for O=C(COc1ccccc1)N1CCN(C/C=C/c2ccccc2)CC1 ?
CYP2C19 activ: 0.4; CYP2C9 inhib: 70*; Cav3 T inh: -0.77; CYP2C9 act: 0.3; CYP2C19 inh: 63*

How did CC(C)Sc1nnc([C@@H](N)Cc2c[nH]c3ccccc23)o1 do in these assays?
CYP2C19 activ: 0.2; CYP2C9 inhib: 18; Cav3 T inh: 0.21; CYP2C9 act: 0.8; CYP2C19 inh: 77*

How did COc1ccc(C2C(C#N)=C(N)Oc3c2c(=O)oc2ccccc32)cc1Cn1cc([N+](=O)[O-])cn1 (stereo unspecified) do in these assays?
CYP2C19 activ: 0.7; CYP2C9 inhib: 97*; CYP2C9 act: 0; CYP2C19 inh: 33

How did CC1CN=C(Nc2ccc(N(C)C)cc2)S1 (stereo unspecified) do in these assays?
CYP2C19 activ: 0.4; CYP2C9 inhib: 3; Cav3 T inh: 0.59; CYP2C9 act: 1; CYP2C19 inh: 56*

How did CC(C)C12CN3CCN(CC(C3)C1O)C2 (stereo unspecified) do in these assays?
CYP2C19 activ: 1.1; CYP2C9 inhib: -4; CYP2C9 act: 1; CYP2C19 inh: -15

How did C=CCn1c(O)c(C=NCCCOc2ccc(CC)cc2)c(=O)[nH]c1=S do in these assays?
Cav3 T inh: -0.57

How did Cc1ccc(-n2c(-c3cccs3)nc3ccccc3c2=O)cc1 do in these assays?
CYP2C19 activ: 0.6; CYP2C9 inhib: 58*; CYP2C9 act: 0.4; CYP2C19 inh: 36

How did CC(=O)N1CC(=O)Nc2ccc(Cl)cc2C1c1ccc(F)cc1 (stereo unspecified) do in these assays?
CYP2C19 activ: 0.9; CYP2C9 inhib: 1; Cav3 T inh: 0.69; CYP2C9 act: 1; CYP2C19 inh: 9

Results for CCCCn1c(O)c(C(CC)=NCc2cccnc2)c(=O)[nH]c1=O ?
CYP2C19 activ: 0.1; CYP2C9 inhib: 60*; Cav3 T inh: -0.77; CYP2C9 act: 0.4; CYP2C19 inh: 91*

What do the screens show for `CCC1C2Cn3c(nc4ccccc43)C1N(C)O2` (stereo unspecified)?
Cav3 T inh: 0.14

How did O=c1[nH]c(=S)n(Cc2ccc(F)cc2)c(O)c1C=NCc1cccnc1 do in these assays?
CYP2C19 activ: 0.3; CYP2C9 inhib: 15; CYP2C9 act: 0.8; CYP2C19 inh: 66*

What do the screens show for `Clc1ccccc1CN1CCN(c2ccccc2)CC1`?
CYP2C19 activ: 0; CYP2C9 inhib: 41; Cav3 T inh: -0.023; CYP2C9 act: 0.6; CYP2C19 inh: 99*

What do the screens show for `N=C(N)c1c(O)n(C2CCCCC2)c(=O)n(C2CCCCC2)c1=O`?
CYP2C19 activ: 1; CYP2C9 inhib: 21; Cav3 T inh: 0.18; CYP2C9 act: 0.8; CYP2C19 inh: 1

What do the screens show for `O=C1NC(=O)[C@]2(Cc3ccccc3N3CCN(c4ccccc4)CC32)C(=O)N1Cc1ccccc1` (stereo partly specified)?
CYP2C19 activ: 0.3; CYP2C9 inhib: 91*; Cav3 T inh: -3.4; CYP2C9 act: 0.1; CYP2C19 inh: 71*

Results for C=C(C)[C@@]12OC3(c4ccccc4)O[C@@H]1C1[C@@H]4O[C@]4(CO)[C@@H](O)[C@]4(O)C(=O)C(C)=C[C@H]4[C@@]1(O3)[C@H](C)[C@H]2OC(=O)/C=C/C=C/c1ccccc1 (stereo partly specified) ?
Cav3 T inh: -4.4*

Screens deposited in PubChem by several laboratories.
